Laboratory results from PubChem BioAssay (NCATS).
“And” between values parts separate entries of the source, which are not always exact repeats. Identical values can stand only once. Results filed as inconclusive are left out. The source made the active and inactive calls. Unless noted, the call rests on the fitted dose curve; in most records, active means well fitted curve in the direction sought with a large enough effect; inconclusive means small, poorly fitted or top-dose-only effect, or another doubt; inactive means no such curve, though single readings can be large; an effect the other way counts as inactive or inconclusive.

Assays:
[1] = target: Muscarinic acetylcholine receptor M1 (Rattus norvegicus) (UniProt P08482); assay: qHTS Assay for Antagonists of Acetylcholine Muscarinic M1 Receptor: Kinetic Measurement of Intracellular Calcium Response (AID 943); further: nearly all actives have a fitted effect of over 75% in size; further: potency means the concentration at half of the fitted maximal effect
Procedure, shortened: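 Antagonism measured as reduction of carbachol-evoked (EC80, 100 nM final) calcium flux in rat M1-CHO cells after 10 min compound exposure. Fluo-4 signal read kinetically; ratio of maximal to basal fluorescence.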

[2] = qHTS Assay for Identification of Small Molecule Antagonists for NFkB Signaling Pathway (AID 895; active means well fitted inhibition curve with a large enough effect in the signal ratio, with a control signal flat, not every such curve was filed as active; the % refers to the signal ratio; further: on the % scale 0 is the no-effect control and ±100 the full control effect)
Procedure, shortened: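 ME-180 NFkB-bla cells (beta-lactamase under NFkB response element), plated overnight, treated with compound then 10 pM TNF alpha (about EC50) for 5 hrs at 37 C. LiveBLAzer FRET read at 460/530 nm emission, 405 nm excitation.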

[3] = Cell Viability - H-4-II-E (AID 543); further: nearly all actives have a fitted effect of over 35% in size; further: potency means the concentration at half of the fitted maximal effect
Procedure, shortened: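 CellTiter-Glo luminescence (intracellular ATP) measured after 40 h compound exposure at 37 °C in H-4-II-E rat hepatoma cells seeded at 1500/well. Values are AC50s fitted with the standard Hill equation.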

[4] = Cell Viability - SH-SY5Y (AID 544); settings: SH-SY5Y neuroblastoma cell viability; viability change, negative = cytotoxic: at 92.2 µM (top of the series); further: potency means the concentration at half of the fitted maximal effect; nearly all actives have a fitted effect of over 55% in size
Procedure, shortened: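 Cytotoxicity measured via ATP-dependent luciferase luminescence (CellTiter-Glo) following 40 h, 37 °C exposure of 1500 SH-SY5Y cells per well. Concentration-response data were fitted with the standard Hill equation to give AC50.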

[5] = Cell Viability - Renal Proximal Tubule (AID 545); settings: renal proximal tubule cells viability; at 91.7 µM (top of the series), primary cells of rat origin unless noted;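 further: 0% = DMSO only and -100% = 100 µM tamoxifen; nearly all actives have a fitted effect of over 40% in size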
Procedure, shortened: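 Rat renal proximal tubule primary cells, 1000/well, exposed to compounds for 40 hr at 37 °C in complete medium; cellular ATP read by CellTiter-Glo luminescence. AC50 from concentration-response fitted with standard Hill equation.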

[6] = Cellular Toxicity (caspase-3) HUV-EC-C (AID 656);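 further: 0% = DMSO basal and 100% = 100 µM tamoxifen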
Procedure, shortened: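 HUV-EC-C cells (1000/well) in complete medium, compound-treated 16 h at 37 °C; caspase-3/7 activity read by Caspase-Glo 3/7 luminescence. Normalized to DMSO (basal) and 100 uM tamoxifen (100%); AC50 from Hill-equation concentration-response fits.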

[7] = Cellular Toxicity (caspase-3) BJ (AID 658);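 further: cells exposed to compound for 16 hours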
Procedure, shortened: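 qHTS, BJ fibroblasts, 1000 cells/well; 5 hr preincubation, 16 hr compound, 37 °C; Caspase-Glo 3/7 reagent, 1 hr RT; luminescence. DMSO = 0%, 10 uM staurosporine = 100%. Hill-equation AC50.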

[8] = Cellular Toxicity (caspase-3) SK-N-SH (AID 661);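 further: cells exposed to compound for 16 hours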
Procedure, shortened: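 Caspase 3/7 activation was read by luminogenic substrate cleavage after 16 hour treatment of SK-N-SH cells. Signal was scaled between DMSO and 10 uM staurosporine, and concentration-response data were fitted with the Hill equation for AC50.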

[9] = Cellular Toxicity (caspase-3) H-4-II-E (AID 663);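 further: cells exposed to compound for 16 hr before readout; 0% = DMSO basal and 100% = 100 µM tamoxifen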
Procedure, shortened: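 H-4-II-E rat hepatoma, 1500 cells/well, 5 hr settle at 37 °C; compound 16 hr, 37 °C, complete medium; Caspase-Glo 3/7, 20 min RT; luminescence. DMSO = 0%, 100 uM tamoxifen = 100%; Hill-equation AC50.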

[10] = Cellular Toxicity (caspase-3) N2a (AID 665); settings: N2a cells, luminescence, normalized: DMSO 0%, 10 µM staurosporine 100%; at 92.2 µM (top of the series);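 further: compound exposure lasted 16 h at 37 °C before readout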
Procedure, shortened: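 Caspase-3/7 activation measured as luminescence from Caspase-Glo reagent (1 h, room temperature) after 16 h compound exposure of mouse N2a cells. AC50 values from Hill-equation concentration-response, scaled between DMSO and 10 uM staurosporine.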

[11] = Cell Viability - LYMP2-001 (AID 921);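 further: cells exposed to compound for 24 h at 37 °C; nearly all actives have a fitted effect of over 70% in size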; further: potency means the concentration at half of the fitted maximal effect
Procedure, shortened: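 Human lymphoblastoid LYMP2-001 cells, 2500 per well, in complete medium, treated 24 h at 37 C. Viability from cellular ATP by CellTiter-Glo luminescence; AC50 from Hill-equation fits of qHTS concentration-response.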

[12] = MultiTox-Fluor Cytotoxicity Assay - LYMP1-001 - Dead Cells (AID 946); further: potency means the concentration at half of the fitted maximal effect
Procedure, shortened: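 Seed 2500 LYMP1-001 cells/well, incubate 5 hr at 37 C; add compound, 16 hr at 37 C; add MultiTox-Fluor reagent, 60 min RT; read dead-cell fluorescence Ex/Em=485/520. Normalize to DMSO and 15 uM tetraoctylammonium bromide.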

[13] = Cell Viability - LYMP1-002 - Assay at 16 hr (AID 948); further: potency means the concentration at half of the fitted maximal effect;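 on activity change, negative = cytotoxicity: 0% = DMSO alone and full effect = 92 µM tetraoctylammonium bromide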
Procedure, shortened: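 LYMP1-002 human lymphoblastoid cells, 2500/well, were treated with compounds for 16 hr at 37 C in complete medium. Viability was read as intracellular ATP by CellTiter-Glo luminescence, and AC50 was derived from a Hill fit to concentration-response data.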

[14] = MultiTox-Fluor Cytotoxicity Assay - LYMP1-002 - Dead Cells (AID 960); further: potency means the concentration at half of the fitted maximal effect; nearly all actives have a fitted effect of over 60% in size
Procedure, shortened: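 Dead-cell fluorescence (Ex/Em 485/520) after 16 h compound exposure at 37 C of LYMP1-002 lymphoblastoid cells in complete medium; AC50 by Hill equation, with data scaled between DMSO and 15 uM tetraoctylammonium bromide.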

[15] = MultiTox-Fluor Cytotoxicity Assay - LYMP1-003 - Dead Cells (AID 961); further: potency means the concentration at half of the fitted maximal effect; nearly all actives have a fitted effect of over 70% in size
Procedure, shortened: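 LYMP1-003 lymphoblastoid, 2500 cells/well, 5 hr settle then 16 hr cpd at 37 C; MultiTox-Fluor reagent 60 min RT; Ex/Em 485/520 dead-cell signal; norm. DMSO = 0%, 15 uM tetraoctylammonium bromide = 100%; Hill AC50.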

[16] = MultiTox-Fluor Cytotoxicity Assay - LYMP1-003 - Live Cells (AID 962);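 further: cells exposed to compound for 16 hours at 37 °C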; further: potency means the concentration at half of the fitted maximal effect
Procedure, shortened: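 Live-cell protease activity (GF-AFC substrate, 405/510 nm, 60 min at room temperature) after 16 h, 37 C compound exposure of human lymphoblastoid LYMP1-003 cells; concentration-response fitted to the Hill equation for AC50.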

[17] = target: Voltage-gated inwardly rectifying potassium channel KCNH2 (Homo sapiens) (UniProt Q12809); assay: qHTS Assay for Small Molecule Inhibitors of the Human hERG Channel Activity (AID 588834);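 further: potency means the concentration at half of the fitted maximal effect; lower thallium flux fluorescence means stronger hERG block; nearly all actives have a fitted effect of over 50% in size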
Procedure, shortened: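 Thallium serves as surrogate for K+ influx through BacMam-delivered hERG in U2OS cells. Compounds are added for about 10 minutes after dye loading; stimulation buffer then starts flux, monitored kinetically on FDSS.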

[18] = qHTS assay for small molecule disruptors of the mitochondrial membrane potential - 1 hr assay (AID 651754; calls by dose curve; further: nearly all actives have a fitted effect of over 35% in size; further: potency means the concentration at half of the fitted maximal effect)
Procedure, shortened: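 Mitochondrial potential in living HepG2 cells after 1 hr compound treatment at 37C was read with Mito-MPS dye added for a further 30 min. Red aggregate and green monomer fluorescence were measured; loss of potential leaves dye as cytoplasmic monomers.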

[19] = qHTS assay for small molecule disruptors of the mitochondrial membrane potential - 5 hr assay (AID 651755; calls by dose curve; further: nearly all actives have a fitted effect of over 40% in size; further: potency means the concentration at half of the fitted maximal effect)
Procedure, shortened: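 Read-out: ratiometric Mito-MPS fluorescence, green monomer (ex 490/em 535) vs red mitochondrial aggregate (ex 540/em 590). HepG2 cells treated 5 hr at 37C before 30 min dye loading.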

[20] = qHTS assay for small molecule antagonists of the retinoid-related orphan receptor gamma (ROR-gamma) signaling pathway - cell viability counter screen (AID 720652; active means well fitted curve in the direction sought with a large enough effect in the repeat runs; an effect the other way counts as inactive or inconclusive;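 further: potency means the concentration at half of the fitted maximal effect; compound exposure lasted 16 hr before ATP read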)
Procedure, shortened: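 Cytotoxicity counter screen: intracellular ATP (CellTiter-Glo luminescence) measured in the doxycycline-induced CHO RORE-luciferase reporter line after 16 hr compound exposure at 37 C, 5% CO2.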

Sequence of Muscarinic acetylcholine receptor M1 (Rattus norvegicus) (P08482 whole entry, looked up): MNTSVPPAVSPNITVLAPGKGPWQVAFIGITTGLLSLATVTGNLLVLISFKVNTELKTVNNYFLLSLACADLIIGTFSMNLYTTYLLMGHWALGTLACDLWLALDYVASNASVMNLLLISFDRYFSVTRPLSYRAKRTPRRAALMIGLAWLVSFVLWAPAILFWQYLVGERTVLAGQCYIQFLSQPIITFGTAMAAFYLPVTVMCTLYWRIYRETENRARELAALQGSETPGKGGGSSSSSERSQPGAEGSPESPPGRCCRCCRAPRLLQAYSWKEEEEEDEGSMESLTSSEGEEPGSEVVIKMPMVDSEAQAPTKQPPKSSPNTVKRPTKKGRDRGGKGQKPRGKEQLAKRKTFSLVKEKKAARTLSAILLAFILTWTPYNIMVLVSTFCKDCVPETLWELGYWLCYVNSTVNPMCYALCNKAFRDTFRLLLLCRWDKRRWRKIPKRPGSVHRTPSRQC
Sequence of Voltage-gated inwardly rectifying potassium channel KCNH2 (Homo sapiens) (Q12809 whole entry, looked up): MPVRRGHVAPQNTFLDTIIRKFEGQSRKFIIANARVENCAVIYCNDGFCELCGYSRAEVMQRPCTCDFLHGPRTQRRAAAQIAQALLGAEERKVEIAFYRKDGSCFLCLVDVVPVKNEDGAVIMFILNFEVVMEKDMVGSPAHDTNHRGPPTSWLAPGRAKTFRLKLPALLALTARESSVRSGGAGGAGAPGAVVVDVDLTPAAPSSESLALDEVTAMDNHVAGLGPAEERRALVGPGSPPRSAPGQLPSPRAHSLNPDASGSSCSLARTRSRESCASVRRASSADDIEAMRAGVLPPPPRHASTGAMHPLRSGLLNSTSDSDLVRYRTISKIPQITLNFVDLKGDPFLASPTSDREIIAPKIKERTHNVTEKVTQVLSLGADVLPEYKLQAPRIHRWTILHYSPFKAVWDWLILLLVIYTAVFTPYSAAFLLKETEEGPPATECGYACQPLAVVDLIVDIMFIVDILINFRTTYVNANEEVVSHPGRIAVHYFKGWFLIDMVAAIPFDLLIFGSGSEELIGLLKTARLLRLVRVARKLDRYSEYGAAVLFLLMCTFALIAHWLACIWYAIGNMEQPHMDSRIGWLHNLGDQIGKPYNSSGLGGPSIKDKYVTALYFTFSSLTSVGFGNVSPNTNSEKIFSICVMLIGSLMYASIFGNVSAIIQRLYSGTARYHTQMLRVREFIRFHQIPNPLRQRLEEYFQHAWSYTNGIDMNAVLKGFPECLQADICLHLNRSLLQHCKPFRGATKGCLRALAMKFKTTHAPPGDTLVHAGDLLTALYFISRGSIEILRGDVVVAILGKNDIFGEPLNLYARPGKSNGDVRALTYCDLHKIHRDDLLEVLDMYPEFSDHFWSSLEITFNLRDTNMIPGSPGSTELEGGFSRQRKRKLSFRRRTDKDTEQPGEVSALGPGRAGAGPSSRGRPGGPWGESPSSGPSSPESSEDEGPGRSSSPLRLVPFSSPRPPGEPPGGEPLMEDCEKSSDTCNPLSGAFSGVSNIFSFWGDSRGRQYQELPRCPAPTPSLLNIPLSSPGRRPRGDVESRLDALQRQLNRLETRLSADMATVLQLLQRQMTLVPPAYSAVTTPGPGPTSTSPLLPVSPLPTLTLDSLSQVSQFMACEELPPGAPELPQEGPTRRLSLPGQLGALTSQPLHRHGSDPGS

CS(=N)(=O)CC[C@@H](N)C(=O)O (stereo partly specified)
inactive: Potency [1]

NC[C@H](O)c1ccc(O)cc1
inactive: Potency [1]

CC(C)N(CC[C@@](C(N)=O)(c1ccccc1)c1ccccn1)C(C)C
active: Potency [1] 4.47 µM and 3.98 µM
inactive: Potency [2]

C#CCN(C)[C@@H](C)Cc1ccccc1
inactive: Potency [2]

CCCCCCCCCc1ccc(O)cc1
active: Potency [4] 12.6 µM | activity change, negative = cytotoxicity [5] -80.8% | caspase-3 activation [10] 98.6% | Potency [12] 39.8 µM | Potency [14] 25.1 µM | Potency [15] 39.8 µM | Potency [17] 31.6 µM | Potency [18] 10.6 µM | Potency [19] 16.8 µM | Potency [20] 66.8 µM
inactive: Potency [3] | outcome [6] | outcome [7] | outcome [8] | outcome [9] | Potency [11] | Potency [13] | Potency [16]

O=C1C(Cl)=C(Cl)C(=O)C(Cl)=C1Cl
inactive: outcome [6] | outcome [7] | outcome [8] | outcome [9] | caspase-3 activation [10] -13.5% | Potency [18] | Potency [19]
active: Potency [3] 50.1 µM | Potency [4] 25.1 µM | activity change, negative = cytotoxicity [5] -104% | Potency [11] 12.6 µM | Potency [12] 12.6 µM | Potency [13] 31.6 µM | Potency [14] 15.8 µM | Potency [15] 25.1 µM | Potency [16] 50.1 µM | Potency [17] 44.7 µM | Potency [20] 23.7 µM
